# Assay results published in the supplement of paper PMC11417369.
# ± gives the standard deviation of the averaged measurements. The full ranking holds about 25,000 sequences; the median of “ln(normalized median fluorescence intensity)” is about 10, and the highest 2% start at about 12. What follows is part of a selection rich in the highest values, with near analogues and random picks from the rest.
# System: PfAP2-G AP2 domain (GST-tagged)
# Assay: gcPBM binding intensity (ln(normalized median fluorescence intensity)); higher = stronger DNA binding
# Procedure, shortened: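 Each value is the highest Masliner-normalised natural-log median intensity across replicate spots of either orientation of a probe. The probes were primer-extended double-stranded 36-bp intergenic genomic sequences on an Agilent 4 × 180k array, alongside negative controls, exposed for 1 h to GST-tagged P. falciparum DNA-binding domains expressed in E. coli. Bound protein was picked up with Alexa488 anti-GST antibody and scanned at 488 nm.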
row,Sequence,gcPBM binding intensity (ln)
1,TGATAACCTCACAAATGTACGTACGGGGCTAGCATT [XGTACX_site4157],11.4 ± 0.78
2,TTTAAATATATTCAATCACACACATTCGTTTTTTTT [CACACA_site7962],9.77 ± 0.24
3,ATCCTTTATTTTTTTTGTACATAAAAATAACTCGAG [XGTACX_site3885],11.1 ± 0.62
4,ATACAGATAGGATGCACACATAATTCAAATACAATA [CACACA_site4531],10.2 ± 0.13
5,ATATAAAAAAATTGCACACATAAATATATACATATA [CACACA_site1218],10.12 ± 0.064
6,GAATTAAAATAATACGTACACACATGTATAATACAT [CACACA_site1004],11.7 ± 1.2
7,AAAAAAAAAAAAAGGTGTACATGCAAAATAAATTCT [XGTACX_site4592],11.6 ± 0.93
8,GAAATGTACAAATACGTACACACATATATATATATA [CACACA_site1541],11.6 ± 0.99
9,AAAATATTTAATAGAAGTACACATGTATATATACAT [XGTACX_site8942],11.6 ± 1.2
10,TTATAAAAATACAGTTAACACACATGTGTATATATA [CACACA_site9257],10.4 ± 0.25
11,TGATAATAAGCATACACACACACACTAAAAAAAAAA [CACACA_site6478],10.3 ± 0.43
12,AAAAAAAAAAAAAGATGTACATATATTTTTATTATA [XGTACX_site654],11.4 ± 0.96
13,ATATTTATAATTTTTTGTACACATTTTTTAAAGATA [XGTACX_site1784],11.4 ± 0.9
14,CACCCACCCACATACACACACATACACATATATATA [CACACA_site1722],10.2 ± 0.25
15,TAGTAATATATATTTTGTACATAAAATAATATATAA [XGTACX_site7971],10.9 ± 0.59
16,AAAATATATACACAAACATGCATATAATAAATAAAT [TGCATGCA_site711],9.895 ± 0.064
17,ATATTAATATACATATGTACATATATATATATATAT [XGTACX_site7425],11.2 ± 0.62
18,TCCTCTTCAATATATATATATTATAAATAAATAAAT [CACACA_negctrl_site1756],9.91 ± 0.38
19,TATTAAAAATGTTAAGTGCAAAAATAAAAATTGTGG [GTGCAC_site9854],10.2 ± 0.17
20,TATATTAAAAAAGAGGTGCATTCGTAAGAGGTTAAA [GTGCAC_site9720],10.05 ± 0.064
21,AATAAAAAAAATTTCTGTACATATATTTATTATATA [XGTACX_site1883],11.1 ± 0.74
22,TCTATTTTCTTATGAATGCACTAATTTATAAAACGT,10.1 ± 0.13
23,ATGTAAATACATATATGTACACAAATATATATATAT [XGTACX_site3537],11.6 ± 1.1

row,Sequence,gcPBM binding intensity (ln)
1,ATAACAAAATAAAACACACACACAAATGTACAGATA [CACACA_site5358],11.1 ± 0.72
2,AAAAAAATAAAATATATATATATATATATATATATA [GTGCAC_negctrl_site706],9.96 ± 0.89
3,AAAAACGAAAAAAATACACACCTGAAAAGATATGTA [CACACA_site4644],9.72 ± 0.16
4,ATAAATATAACATATTGTACCCTTAAAAAGGAACAA [XGTACX_site352],11.7 ± 0.96
5,TTCCTTTGTCCTAACTGTACTCAAATTTATTAGTGG [XGTACX_site226],11.8 ± 0.75
6,TATATTTTATAAAAAAGTACACATGAAAATGTATTT [XGTACX_site5889],11.5 ± 1.1
7,TAAAAATATATGTATACACACATATATATATATATA [CACACA_site3951],10 ± 0.38
8,AACGATATCTGTACTACACACATTATGTCATCCTAT [CACACA_site5374],11.8 ± 1.1
9,TATGTTTTTGAATGAGTGCATTAAAATAAAACATTT,10.2 ± 0.27
10,ATGACTTACATATATAGTACTTTGTTTTGGAGTTGC [XGTACX_site94],10.8 ± 0.45
11,TATATTTTAAAATTATGTACATATATAGATAAATGT [XGTACX_site1349],11.3 ± 0.52
12,CCCCCCCACGGACACACACACATACATACCACATAT [CACACA_site5303],11.7 ± 0.75
13,TGACATATAAAATATTCACACACAAGTTATAGTTCT [CACACA_site9209],9.74 ± 0.11
14,TTTATTTATTACTAAAGTACTAAATCATATTATTAT [XGTACX_site2574],10.6 ± 0.54
15,TAAAATATACAAATTTGTACATATATATGTATGTAT [XGTACX_site1127],10.9 ± 0.38
16,ATTATGTTAAAAAGGCGTACATGTTATAAGGTCCTA [XGTACX_site344],11.7 ± 1.2
17,AAAAAAAAAAAAAAAACACACAATAAAGTAAAATTT [CACACA_site135],10.15 ± 0.049
18,TCTTTTTAATTTATATGTACTTATATTAATTATAAG [XGTACX_site7524],11.4 ± 0.97
19,ATGTGATATAAGTACACACACATATGTATTTATAAC [CACACA_site6942],11.5 ± 0.8
20,ATATGTTCCGAAGGTTGTACACACATAGAAATATAC [XGTACX_site8227],11.6 ± 1
21,AAACCAAAAATAACACGTACAAAAATAAAAAGTATA [XGTACX_site4261],11.2 ± 0.74
22,TATGTATTCATATGTTGTACATTATATATAATAAGT [XGTACX_site6589],11.2 ± 0.79
23,TTTTTTATTACTTTGTGTACTTACACAGAACCTTAT [XGTACX_site6038],11.5 ± 0.88

row,Sequence,gcPBM binding intensity (ln)
1,ATATATATATATATATGTACACATATATGTGTTTGT [XGTACX_site62],11.4 ± 0.88
2,TTTTTTTTATTAAAAAGTACTAAACAAATTATATAT [XGTACX_site121],11.1 ± 0.73
3,ATATATATACTGTGTACACACATATGTATTTATATA [CACACA_site4600],11.6 ± 0.78
4,AATATATATATGTGTACACATCCAAAATAGGCATAC [CACACA_site5705],11.7 ± 1.1
5,CATACATACATACATACATGCATACATACATACATA [TGCATGCA_site218],10.5 ± 0.47
6,ATACATATATAAATACGTACATATATAATTATATAT [XGTACX_site8178],11.6 ± 0.93
7,ATCTAAACCTTTTGAGCACACATATATATATATATA [CACACA_site8526],10.4 ± 0.3
8,ATATATATATATAGTAGTACTCTCTCTGTATATATA [XGTACX_site3754],11.3 ± 0.75
9,TTTTTTTTTTTTGAGTGTACTAAAATATTACCTTTT [XGTACX_site646],11.2 ± 0.99
10,AAATATATATATTTACGTACATATATACAAATAGAG [XGTACX_site6067],11.4 ± 0.81
11,CCATATGATATATATTGTACATTATATATTATTTCT [XGTACX_site1697],10.7 ± 0.45
12,ATGACGTAGTGGTGTACACACATGGTACCTTTATTC [CACACA_site1547],11.6 ± 0.84
13,AAAAAAAAATATATATATATATATATAAATAAATTT [CACACA_negctrl_site519],9.315 ± 0.007
14,AAAACTATATTAATGTGTACACATCAAAATATTAAT [XGTACX_site6767],11.6 ± 0.84
15,TTTTTAATATATAAAGATAATAATAAATAAAATTCA [CACACA_negctrl_site657],9.46 ± 0.12
16,TGCAATATATCAAAGTGTACATGCAATAAAAAAAAA [XGTACX_site652],11.1 ± 0.71
17,TATTCATAATTTTAATGTACAAAATGGTTTGTAATA [XGTACX_site8493],10.6 ± 0.33
18,ATATAATTACCATATGGTACACACATATATATATGT [XGTACX_site7393],11.3 ± 0.62
19,TATAAATATATATTTTGTACTTAATATAAATTTATA [XGTACX_site7996],11 ± 0.62
20,AAAAAAAAAAAGAAGGGTACATATTATATATAATAT [XGTACX_site6204],11.2 ± 0.76
21,GACCATATGAATAATGCACACGTTTTAAAATATTAA [CACACA_site5312],10.23 ± 0.028
22,ATTTCTAAATGTTGGTGTACGTTTTTTTATAACCTT [XGTACX_site1752],11.6 ± 1.1
23,AATAGGGTCATTCAAAAAAAAAAAAAATAATAATAC [CACACA_negctrl_site644],10.1 ± 0.29

row,Sequence,gcPBM binding intensity (ln)
1,AGTATACTCGGACACACACACACATATATATATATA [CACACA_site5031],11.1 ± 0.51
2,CAAGGAACCAGACACACACACATAAATGTATATATA [CACACA_site752],10.1 ± 0.18
3,TTATTAAAAATGTATTGTACAAATTTATTAGTAAAT [XGTACX_site4799],11 ± 0.52
4,TTAATTTTATTTTTTTGTACACATAAATATTATAAA [XGTACX_site4680],11.4 ± 0.91
5,AAAAAAAAAAAAAAAAGTACACATCATTTTATGAAA [XGTACX_site1402],11.7 ± 0.76
6,TTTGAGATGTGGTGTACACAAAATTAGGTACACATC [CACACA_site5773],12 ± 0.85
7,AAAAAAAAAAGAAAAAGTACATACATACATATATAT [XGTACX_site6405],11.3 ± 0.83
8,TATGTGTGCAAAAACTGTACACATTAAAGGTATATA [XGTACX_site7627],11.7 ± 1.1
9,TTAGTAGTATTATGTAGTACATAATTATCATATCAT [XGTACX_site817],11.6 ± 1.1
10,TTATATTTTTTTGAGTGTACTTTTTGTGTAAAATTC [XGTACX_site2155],11.5 ± 0.84
11,GAAAACAAATATGTAGCACACATTCACATAATATAT [CACACA_site8731],9.97 ± 0.014
12,CGATACTTTAGGTGTACACAAATATACATGAATGAG [CACACA_site5189],11.6 ± 0.84
13,ACAATAAAGAAGTGTACACATATATCAATAAAAAAA [CACACA_site5228],11.6 ± 0.95
14,TCGGGAGGGGGGAAGCGTACATATATAAAATTATTA [XGTACX_site4683],11.7 ± 0.76
15,ATATAAAATAAATAAGTGCAGATAAATTTATGTGAC [GTGCAC_site9504],10.25 ± 0.057
16,AAAAAAAAAAAAACAAGTACAAAGGATAGAAAAAAA [XGTACX_site4133],11.2 ± 0.71
17,ATATACATAATCTTCTTGCACTTTTTTTTTTTTTTT [GTGCAC_site9410],10.3 ± 0.22
18,ACCCATTGCTCACGTGCACACATAGAAAAATAATTC [CACACA_site4389],10.8 ± 0.58
19,AATAATGTATGAAATAAACACACAAGTAAGTACATA [CACACA_site8776],11.7 ± 0.91
20,GAAAATTTTTGGTGTACACAAAAAAATCCAAAAAAA [CACACA_site5042],11.7 ± 0.87
